According to the supplement of paper PMC11732987, “Enantioselective OTUD7B fragment discovery through chemoproteomics screening and high-throughput optimisation” (Communications Chemistry, 2025):

Columns and labels:
Test in all cases: log2 ratio of Biotin-Ahx-Ub-VS probe labelling (compound/DMSO); higher = less target engagement, active = hit call of the paper (q ≤ 0.05, log2 ratio ≤ -1)
Conditions in all cases: treatment time: 3 h
[1] = compound: ClCC(=O)NC1CCCc2ccccc12
In short: (§1)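 Compound at 50 or 200 µM, or DMSO, was applied for 3 h in triplicate to HEK293T lysate (495 µg per sample, Tris/CHAPS/IGEPAL buffer with protease inhibitors), after which Biotin-Ahx-Ub-VS was added at 0.5 µM final for 1 h. The labelled DUBs were pulled down with NeutrAvidin, digested with LysC and trypsin, and run by diaPASEF LC-MS/MS. Ratios are averaged base-two logs of compound over DMSO from median-normalised label-free quantities by unpaired t-test, counting only proteins with at least 2 unique peptides.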

[2] = compound: ClCC(=O)NC1CCOc2ccc(Cl)cc12
In short: as §1

[3] = compound: ClCC(=O)NC1CCSc2ccccc12
In short: as §1

[4] = compound: ClCC(=O)N[C@H]1CCCc2ccccc12
In short: as §1

[5] = compound: Fc1ccc(N2CCN(c3nc4c(CN(C(CCl)=O)CC4)cn3)CC2)cc1.Cl.Cl
In short: as §1

Measured: log2 ratio of Biotin-Ahx-Ub-VS probe labelling

USP15 (UniProt Q9Y4E8)
active: [5]; compound concentration: 200uM -1.58
inactive: [1]; compound concentration: 50uM -0.0996 | [1]; compound concentration: 200uM -0.0168 | [2]; compound concentration: 50uM -0.328 | [2]; compound concentration: 200uM -0.255 | [3]; compound concentration: 50uM 0.00954 | [3]; compound concentration: 200uM -0.189 | [4]; compound concentration: 50uM -0.0873 | [4]; compound concentration: 200uM -0.249 | [5]; compound concentration: 50uM -0.441

USP14 (UniProt P54578)
inactive: [1]; compound concentration: 50uM -0.364 | [1]; compound concentration: 200uM 0.154 | [2]; compound concentration: 50uM -0.397 | [2]; compound concentration: 200uM -0.0189 | [3]; compound concentration: 50uM -0.186 | [3]; compound concentration: 200uM -0.179 | [4]; compound concentration: 50uM 0.115 | [4]; compound concentration: 200uM -0.537 | [5]; compound concentration: 50uM 0.108 | [5]; compound concentration: 200uM -0.424

UCHL3 (UniProt P15374)
Chain of UniProt P15374 (P15374 whole entry): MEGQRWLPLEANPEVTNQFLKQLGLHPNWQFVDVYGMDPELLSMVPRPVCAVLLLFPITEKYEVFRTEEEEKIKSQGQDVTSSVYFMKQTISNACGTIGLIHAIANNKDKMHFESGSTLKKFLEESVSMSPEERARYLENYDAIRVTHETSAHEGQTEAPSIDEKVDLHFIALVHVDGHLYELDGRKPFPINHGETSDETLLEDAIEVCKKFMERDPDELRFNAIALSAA
inactive: [1]; compound concentration: 50uM -0.203 | [1]; compound concentration: 200uM 0.0177 | [2]; compound concentration: 50uM -0.519 | [2]; compound concentration: 200uM -0.27 | [3]; compound concentration: 50uM -0.0871 | [3]; compound concentration: 200uM -0.294 | [4]; compound concentration: 50uM -0.224 | [4]; compound concentration: 200uM -0.372
active: [5]; compound concentration: 50uM -1.23 | [5]; compound concentration: 200uM -4.19

USP46 (UniProt P62068)
active: [5]; compound concentration: 200uM -1.72
inactive: [1]; compound concentration: 50uM -0.0934 | [1]; compound concentration: 200uM -0.257 | [2]; compound concentration: 50uM -0.229 | [2]; compound concentration: 200uM -0.251 | [3]; compound concentration: 50uM -0.017 | [3]; compound concentration: 200uM -0.304 | [4]; compound concentration: 50uM -0.00597 | [4]; compound concentration: 200uM -0.413 | [5]; compound concentration: 50uM -0.241

UCHL1 (UniProt P09936)
Chain of UniProt P09936 (P09936 whole entry, looked up): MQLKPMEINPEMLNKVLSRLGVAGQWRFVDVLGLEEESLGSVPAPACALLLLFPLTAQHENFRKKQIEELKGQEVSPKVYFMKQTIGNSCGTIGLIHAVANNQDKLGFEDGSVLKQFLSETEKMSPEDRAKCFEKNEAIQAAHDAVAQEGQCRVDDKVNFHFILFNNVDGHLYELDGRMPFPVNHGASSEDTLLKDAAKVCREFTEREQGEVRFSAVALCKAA
inactive: [1]; compound concentration: 50uM -0.0609 | [1]; compound concentration: 200uM 0.151 | [2]; compound concentration: 50uM -0.516 | [2]; compound concentration: 200uM -0.228 | [3]; compound concentration: 50uM 0.0655 | [3]; compound concentration: 200uM -0.146 | [4]; compound concentration: 50uM -0.0596 | [4]; compound concentration: 200uM -0.223 | [5]; compound concentration: 50uM 0.0885 | [5]; compound concentration: 200uM -0.474

EIF3F (UniProt O00303)
inactive: [1]; compound concentration: 50uM -0.228 | [1]; compound concentration: 200uM 0.0219 | [2]; compound concentration: 50uM -0.17 | [2]; compound concentration: 200uM 0.0998 | [3]; compound concentration: 50uM -0.0176 | [3]; compound concentration: 200uM 0.00311 | [4]; compound concentration: 50uM -0.292 | [4]; compound concentration: 200uM 0.0431 | [5]; compound concentration: 50uM 0.028 | [5]; compound concentration: 200uM 0.0109

YOD1 (UniProt Q5VVQ6)
Chain of UniProt Q5VVQ6 (Q5VVQ6 whole entry): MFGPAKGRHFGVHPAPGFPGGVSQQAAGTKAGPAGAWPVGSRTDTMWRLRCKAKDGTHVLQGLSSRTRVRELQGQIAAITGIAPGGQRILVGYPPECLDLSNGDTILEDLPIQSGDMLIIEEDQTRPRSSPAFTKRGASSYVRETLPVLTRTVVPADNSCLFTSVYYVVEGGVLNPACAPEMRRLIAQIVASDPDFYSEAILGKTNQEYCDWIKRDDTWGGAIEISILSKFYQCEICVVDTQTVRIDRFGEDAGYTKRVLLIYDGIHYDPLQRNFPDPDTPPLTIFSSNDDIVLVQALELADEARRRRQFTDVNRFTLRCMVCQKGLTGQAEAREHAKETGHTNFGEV
inactive: [1]; compound concentration: 50uM -0.158 | [1]; compound concentration: 200uM 0.159 | [2]; compound concentration: 50uM -0.167 | [2]; compound concentration: 200uM -0.318 | [3]; compound concentration: 50uM 0.161 | [3]; compound concentration: 200uM -0.174 | [4]; compound concentration: 50uM 0.362 | [4]; compound concentration: 200uM -0.265 | [5]; compound concentration: 50uM 0.0837 | [5]; compound concentration: 200uM -0.394

OTUB1 (UniProt Q96FW1)
inactive: [1]; compound concentration: 50uM -0.212 | [1]; compound concentration: 200uM -0.0215 | [2]; compound concentration: 50uM -0.31 | [2]; compound concentration: 200uM -0.319 | [3]; compound concentration: 50uM 0.00122 | [3]; compound concentration: 200uM -0.246 | [4]; compound concentration: 50uM 0.0292 | [4]; compound concentration: 200uM -0.0965 | [5]; compound concentration: 50uM 0.0783 | [5]; compound concentration: 200uM -0.137

USP5 (UniProt P45974)
inactive: [1]; compound concentration: 50uM 0.0451 | [1]; compound concentration: 200uM 0.134 | [2]; compound concentration: 50uM 0.0362 | [2]; compound concentration: 200uM -0.0604 | [3]; compound concentration: 50uM 0.236 | [3]; compound concentration: 200uM -0.0467 | [4]; compound concentration: 50uM 0.0744 | [4]; compound concentration: 200uM -0.095 | [5]; compound concentration: 50uM 0.22 | [5]; compound concentration: 200uM -0.287

USP42 (UniProt Q9H9J4)
Chain of UniProt Q9H9J4 (Q9H9J4 whole entry): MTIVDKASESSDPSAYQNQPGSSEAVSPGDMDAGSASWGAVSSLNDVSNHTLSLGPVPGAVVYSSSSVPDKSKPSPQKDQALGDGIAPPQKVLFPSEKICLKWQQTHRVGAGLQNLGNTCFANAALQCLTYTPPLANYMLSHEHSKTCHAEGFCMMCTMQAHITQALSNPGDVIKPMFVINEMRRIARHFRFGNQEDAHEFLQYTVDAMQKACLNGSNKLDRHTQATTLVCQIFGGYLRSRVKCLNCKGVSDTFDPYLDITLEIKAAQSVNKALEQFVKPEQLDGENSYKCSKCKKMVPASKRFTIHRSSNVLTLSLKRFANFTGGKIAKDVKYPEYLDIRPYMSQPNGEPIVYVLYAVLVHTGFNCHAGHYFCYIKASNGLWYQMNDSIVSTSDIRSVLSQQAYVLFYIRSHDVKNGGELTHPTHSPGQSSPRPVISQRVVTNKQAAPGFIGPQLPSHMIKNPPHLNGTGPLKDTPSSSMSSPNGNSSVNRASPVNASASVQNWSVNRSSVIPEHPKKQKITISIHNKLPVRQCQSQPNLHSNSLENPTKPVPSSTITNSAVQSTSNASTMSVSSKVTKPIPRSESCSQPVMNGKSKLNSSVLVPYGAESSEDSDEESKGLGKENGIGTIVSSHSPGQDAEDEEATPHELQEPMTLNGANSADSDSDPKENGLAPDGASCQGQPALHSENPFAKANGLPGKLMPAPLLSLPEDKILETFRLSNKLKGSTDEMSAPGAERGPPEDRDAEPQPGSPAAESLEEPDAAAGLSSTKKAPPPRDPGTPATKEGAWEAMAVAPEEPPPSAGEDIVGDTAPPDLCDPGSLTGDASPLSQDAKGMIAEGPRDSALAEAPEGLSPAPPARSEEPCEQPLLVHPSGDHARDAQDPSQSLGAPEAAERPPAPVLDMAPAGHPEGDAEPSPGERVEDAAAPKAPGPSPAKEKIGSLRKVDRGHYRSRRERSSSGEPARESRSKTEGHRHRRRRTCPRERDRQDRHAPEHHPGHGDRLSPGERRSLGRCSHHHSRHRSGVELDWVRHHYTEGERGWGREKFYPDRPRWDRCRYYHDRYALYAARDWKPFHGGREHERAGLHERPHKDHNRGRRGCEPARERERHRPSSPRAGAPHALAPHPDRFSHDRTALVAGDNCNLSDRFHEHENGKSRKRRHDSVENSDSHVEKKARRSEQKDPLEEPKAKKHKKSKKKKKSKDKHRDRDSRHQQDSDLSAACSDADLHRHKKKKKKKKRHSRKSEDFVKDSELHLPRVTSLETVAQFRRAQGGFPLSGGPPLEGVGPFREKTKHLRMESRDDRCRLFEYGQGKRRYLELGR
inactive: [1]; compound concentration: 50uM 0.113 | [1]; compound concentration: 200uM 0.286 | [2]; compound concentration: 50uM -0.00469 | [2]; compound concentration: 200uM 0.132 | [3]; compound concentration: 50uM 0.137 | [3]; compound concentration: 200uM 0.26 | [4]; compound concentration: 50uM -0.0967 | [4]; compound concentration: 200uM 0.0714 | [5]; compound concentration: 50uM -0.0766 | [5]; compound concentration: 200uM 0.241

VCPIP1 (UniProt Q96JH7)
active: [1]; compound concentration: 200uM -1.1 | [3]; compound concentration: 200uM -1.2
inactive: [1]; compound concentration: 50uM -0.592 | [2]; compound concentration: 50uM -0.668 | [2]; compound concentration: 200uM -0.836 | [3]; compound concentration: 50uM -0.427 | [4]; compound concentration: 50uM -0.287 | [4]; compound concentration: 200uM -0.962 | [5]; compound concentration: 50uM -0.145 | [5]; compound concentration: 200uM -0.737

UniProt O00487
inactive: [1]; compound concentration: 50uM -0.451 | [1]; compound concentration: 200uM -0.117 | [2]; compound concentration: 50uM -0.207 | [2]; compound concentration: 200uM 0.0311 | [3]; compound concentration: 50uM 0.124 | [3]; compound concentration: 200uM -0.15 | [4]; compound concentration: 50uM -0.0195 | [4]; compound concentration: 200uM -0.0757 | [5]; compound concentration: 50uM 0.285 | [5]; compound concentration: 200uM 0.135

UniProt Q70EL2
inactive: [1]; compound concentration: 50uM 0.0142 | [1]; compound concentration: 200uM -0.673 | [2]; compound concentration: 50uM -0.00989 | [2]; compound concentration: 200uM -0.0714 | [3]; compound concentration: 50uM 0.0879 | [3]; compound concentration: 200uM 0.0524 | [4]; compound concentration: 50uM 0.0625 | [4]; compound concentration: 200uM -0.323 | [5]; compound concentration: 50uM -0.414 | [5]; compound concentration: 200uM -0.995

USP10 (UniProt Q14694)
inactive: [1]; compound concentration: 50uM -0.107 | [1]; compound concentration: 200uM 0.139 | [2]; compound concentration: 50uM -0.314 | [2]; compound concentration: 200uM -0.0917 | [3]; compound concentration: 50uM -0.0829 | [3]; compound concentration: 200uM 0.0327 | [4]; compound concentration: 50uM -0.162 | [4]; compound concentration: 200uM 0.0178 | [5]; compound concentration: 50uM -0.0782 | [5]; compound concentration: 200uM -0.162

USP34 (UniProt Q70CQ2)
inactive: [1]; compound concentration: 50uM -0.752 | [1]; compound concentration: 200uM -0.268 | [2]; compound concentration: 50uM 0.178 | [2]; compound concentration: 200uM 0.0865 | [3]; compound concentration: 50uM -0.0836 | [3]; compound concentration: 200uM -0.557 | [4]; compound concentration: 50uM -0.0266 | [4]; compound concentration: 200uM 0.046 | [5]; compound concentration: 50uM -0.25 | [5]; compound concentration: 200uM -0.554

USP4 (UniProt Q13107)
inactive: [1]; compound concentration: 50uM 0.337 | [1]; compound concentration: 200uM -0.155 | [2]; compound concentration: 50uM -0.21 | [2]; compound concentration: 200uM 0.596 | [3]; compound concentration: 50uM -0.0317 | [3]; compound concentration: 200uM -0.104 | [4]; compound concentration: 50uM -0.54 | [4]; compound concentration: 200uM -0.195 | [5]; compound concentration: 50uM -0.32 | [5]; compound concentration: 200uM 0.659

UCHL5 (UniProt Q9Y5K5)
Chain of UniProt Q9Y5K5 (Q9Y5K5 whole entry): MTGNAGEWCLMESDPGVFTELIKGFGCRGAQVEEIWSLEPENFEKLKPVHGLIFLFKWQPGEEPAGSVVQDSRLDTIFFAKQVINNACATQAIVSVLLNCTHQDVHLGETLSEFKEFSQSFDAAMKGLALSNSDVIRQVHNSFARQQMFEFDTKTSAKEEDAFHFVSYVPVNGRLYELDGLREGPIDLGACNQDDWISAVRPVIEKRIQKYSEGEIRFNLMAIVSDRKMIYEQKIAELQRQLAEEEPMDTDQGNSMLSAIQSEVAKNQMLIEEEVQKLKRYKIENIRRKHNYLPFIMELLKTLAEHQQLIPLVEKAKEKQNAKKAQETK
inactive: [1]; compound concentration: 50uM -0.182 | [1]; compound concentration: 200uM -0.0853 | [2]; compound concentration: 50uM -0.308 | [2]; compound concentration: 200uM -0.472 | [3]; compound concentration: 50uM 0.0503 | [3]; compound concentration: 200uM -0.365 | [4]; compound concentration: 50uM -0.0983 | [4]; compound concentration: 200uM -0.443 | [5]; compound concentration: 50uM -0.226
active: [5]; compound concentration: 200uM -1.37

USP7 (UniProt Q93009)
active: [5]; compound concentration: 200uM -1.83
inactive: [1]; compound concentration: 50uM -0.0886 | [1]; compound concentration: 200uM -0.205 | [2]; compound concentration: 50uM -0.182 | [2]; compound concentration: 200uM -0.301 | [3]; compound concentration: 50uM 0.0569 | [3]; compound concentration: 200uM -0.25 | [4]; compound concentration: 50uM 0.0324 | [4]; compound concentration: 200uM -0.432 | [5]; compound concentration: 50uM -0.507

FAM105A (UniProt Q9NUU6)
inactive: [1]; compound concentration: 50uM -0.0884 | [1]; compound concentration: 200uM -0.0754 | [2]; compound concentration: 50uM -0.148 | [2]; compound concentration: 200uM -0.0677 | [3]; compound concentration: 50uM 0.0795 | [3]; compound concentration: 200uM -0.0897 | [4]; compound concentration: 50uM 0.0155 | [4]; compound concentration: 200uM -0.0104 | [5]; compound concentration: 50uM 0.239 | [5]; compound concentration: 200uM -0.443

OTUD7B (UniProt Q6GQQ9)
inactive: [5]; compound concentration: 50uM -0.187
active: [1]; compound concentration: 50uM -4.5 | [1]; compound concentration: 200uM -5.65 | [2]; compound concentration: 50uM -2.75 | [2]; compound concentration: 200uM -5.2 | [3]; compound concentration: 50uM -3.62 | [3]; compound concentration: 200uM -5.08 | [4]; compound concentration: 50uM -5.19 | [4]; compound concentration: 200uM -5.13 | [5]; compound concentration: 200uM -1.57

USP24 (UniProt Q9UPU5)
Chain of UniProt Q9UPU5 (Q9UPU5 whole entry): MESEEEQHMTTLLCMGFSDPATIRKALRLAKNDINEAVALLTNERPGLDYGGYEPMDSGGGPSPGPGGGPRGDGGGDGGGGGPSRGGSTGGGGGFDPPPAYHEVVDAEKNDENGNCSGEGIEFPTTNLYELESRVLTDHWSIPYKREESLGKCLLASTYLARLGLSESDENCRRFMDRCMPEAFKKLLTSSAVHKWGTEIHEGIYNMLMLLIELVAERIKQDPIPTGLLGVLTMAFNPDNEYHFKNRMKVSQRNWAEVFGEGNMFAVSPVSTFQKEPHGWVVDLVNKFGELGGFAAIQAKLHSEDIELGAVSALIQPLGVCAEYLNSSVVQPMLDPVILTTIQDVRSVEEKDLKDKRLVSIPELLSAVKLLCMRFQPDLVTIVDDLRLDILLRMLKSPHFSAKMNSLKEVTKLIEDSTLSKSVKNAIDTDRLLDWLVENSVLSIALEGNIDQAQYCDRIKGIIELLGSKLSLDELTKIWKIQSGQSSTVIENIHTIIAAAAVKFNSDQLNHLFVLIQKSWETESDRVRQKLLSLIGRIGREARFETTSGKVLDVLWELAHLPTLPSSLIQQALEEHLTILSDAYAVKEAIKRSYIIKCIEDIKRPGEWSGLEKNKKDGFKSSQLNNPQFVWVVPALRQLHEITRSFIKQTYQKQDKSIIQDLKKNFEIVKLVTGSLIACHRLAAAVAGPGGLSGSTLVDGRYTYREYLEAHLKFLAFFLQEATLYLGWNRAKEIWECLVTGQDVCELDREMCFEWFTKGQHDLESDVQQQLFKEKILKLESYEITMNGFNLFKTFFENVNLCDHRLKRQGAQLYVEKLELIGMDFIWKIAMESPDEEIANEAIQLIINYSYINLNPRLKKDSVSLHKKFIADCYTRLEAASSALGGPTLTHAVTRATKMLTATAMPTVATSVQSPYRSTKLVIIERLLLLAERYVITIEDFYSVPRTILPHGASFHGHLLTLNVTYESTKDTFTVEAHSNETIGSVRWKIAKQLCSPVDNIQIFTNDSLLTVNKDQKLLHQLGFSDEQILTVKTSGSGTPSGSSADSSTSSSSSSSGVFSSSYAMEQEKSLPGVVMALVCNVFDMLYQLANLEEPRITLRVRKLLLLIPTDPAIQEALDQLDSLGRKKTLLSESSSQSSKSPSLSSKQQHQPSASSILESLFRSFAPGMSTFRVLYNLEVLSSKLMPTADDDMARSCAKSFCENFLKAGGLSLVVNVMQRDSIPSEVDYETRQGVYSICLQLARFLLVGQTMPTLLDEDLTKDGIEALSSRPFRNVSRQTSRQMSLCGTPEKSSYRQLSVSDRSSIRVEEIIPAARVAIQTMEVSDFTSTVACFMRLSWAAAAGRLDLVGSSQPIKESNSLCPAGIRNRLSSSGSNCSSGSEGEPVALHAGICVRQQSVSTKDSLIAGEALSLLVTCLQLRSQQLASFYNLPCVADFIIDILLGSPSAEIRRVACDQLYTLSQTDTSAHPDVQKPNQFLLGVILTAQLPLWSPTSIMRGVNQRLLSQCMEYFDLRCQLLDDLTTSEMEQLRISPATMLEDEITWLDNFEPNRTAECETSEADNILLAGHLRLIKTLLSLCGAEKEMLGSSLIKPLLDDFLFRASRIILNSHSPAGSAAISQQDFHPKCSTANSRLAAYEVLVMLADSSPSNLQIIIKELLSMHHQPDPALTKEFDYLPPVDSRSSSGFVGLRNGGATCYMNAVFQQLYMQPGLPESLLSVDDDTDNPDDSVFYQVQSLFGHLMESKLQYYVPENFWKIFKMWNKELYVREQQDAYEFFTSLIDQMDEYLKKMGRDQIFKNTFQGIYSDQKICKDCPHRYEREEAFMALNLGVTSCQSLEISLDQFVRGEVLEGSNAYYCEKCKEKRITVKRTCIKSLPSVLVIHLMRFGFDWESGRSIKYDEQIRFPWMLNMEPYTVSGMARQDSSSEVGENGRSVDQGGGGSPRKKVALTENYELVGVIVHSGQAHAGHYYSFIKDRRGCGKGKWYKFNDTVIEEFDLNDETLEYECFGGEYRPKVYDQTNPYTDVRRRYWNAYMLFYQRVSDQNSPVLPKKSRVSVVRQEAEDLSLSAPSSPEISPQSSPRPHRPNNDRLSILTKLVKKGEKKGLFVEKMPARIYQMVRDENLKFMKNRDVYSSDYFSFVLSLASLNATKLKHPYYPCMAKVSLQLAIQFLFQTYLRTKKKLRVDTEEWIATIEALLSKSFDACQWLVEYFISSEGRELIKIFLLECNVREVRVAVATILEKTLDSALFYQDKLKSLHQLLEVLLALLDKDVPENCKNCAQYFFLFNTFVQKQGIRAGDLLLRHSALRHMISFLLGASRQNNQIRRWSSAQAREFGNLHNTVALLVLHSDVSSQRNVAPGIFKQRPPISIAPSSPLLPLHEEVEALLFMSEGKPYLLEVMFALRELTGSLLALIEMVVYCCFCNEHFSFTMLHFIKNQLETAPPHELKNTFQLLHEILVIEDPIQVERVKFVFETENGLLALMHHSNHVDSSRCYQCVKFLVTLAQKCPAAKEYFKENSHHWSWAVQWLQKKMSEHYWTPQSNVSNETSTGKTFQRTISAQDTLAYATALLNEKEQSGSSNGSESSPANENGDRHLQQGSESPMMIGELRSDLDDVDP
active: [5]; compound concentration: 200uM -2.07
inactive: [1]; compound concentration: 50uM -0.0627 | [1]; compound concentration: 200uM -0.259 | [2]; compound concentration: 50uM -0.0337 | [2]; compound concentration: 200uM -0.691 | [3]; compound concentration: 50uM 0.0214 | [3]; compound concentration: 200uM -0.445 | [4]; compound concentration: 50uM 0.184 | [4]; compound concentration: 200uM -0.614 | [5]; compound concentration: 50uM -0.726
